# PubChem BioAssay (Tox21)
# Results filed as inconclusive are left out. The source made the active and inactive calls. Calls follow the shape of the dose curve; as a rule, active = well fitted cell-killing curve with a large enough effect in the repeat runs; inconclusive = weak or mixed curves, or effect the other way; inactive = no such curve, though single readings can be large or run the other way.
# Test: qHTS assay to identify small molecule antagonists of the retinoid-related orphan receptor gamma (ROR-gamma) signaling pathway - cell viability counter screen (AID 1159520); also: nearly all actives have a fitted effect of over 50% in size
# Conditions: Tet-on RORgamma CHO cells viability, ATP luminescence, 16 h; series mostly up to 92.4 µM; activity, negative = cytotoxicity: at the top concentration
# Excerpt: U.S. Tox21 Program National Center for Advancing Translational Sciences [NCATS] NIH Chemical Genomics Center [NCGC] U.S. Environmental Protection Agency [EPA] National Institutes of Environmental Health Sciences [NIEHS] National Toxicology Program [NTP] U.S. Food and Drug Administration [FDA] Tox21 Assay Overview: Nuclear steroid hormone receptors are involved in many biological processes including inflammatory responses, cell proliferation, and apoptosis. Environmental factors or compounds disrupting these nuclear receptor pathways and gene expression may promote susceptibility to immunotoxicants and autoimmune diseases. One important group of these expression factors are the retinoid-related orphan receptors. To assess compounds that may interfere with the retinoid-related orphan receptor gamma (ROR-gamma) transcription factor, a cell-based luciferase assay was used. The CHO cell-based assay utilizes a TET-inducible ROR expression factor and ROR response element-LUC reporter gene. Reporter gene activity was induced using Doxycycline Hyclate and measured after 16 hr incubation. Tet-on ROR gamma CHO cells were used to screen against the Tox21 10K compound library for cytotoxicity by measuring the viability of the cells based on the quantitation of the ATP.
# Tox21 Assay Protocol Summary: Tet-on ROR gamma CHO cells were dispensed at 1,000 cells in 4 uL of culture medium per well into white wall/solid bottom 1536-well plates using a Multidrop Combi (Thermo Scientific, Waltham, MA) dispenser. Following incubation at 37 C and 5% CO2 for 4 hr, 23 nL of compounds dissolved in DMSO, positive controls or DMSO only were transferred by a Pintool station (Kalypsys, San Diego, CA) and after 2 hr incubation at 37 C, one ul of 1 uM (final concentration) of Doxycycline Hyclate was added to all the wells by using a Flying Reagent Dispenser (FRD) (Aurora Discovery, San Diego, CA). After 16 hr incubation at 37 C and 5% CO2, 5 uL of CellTiter-Glo reagent (Promega Corporation, Madison, WI) was added to each assay plate using FRD. After 30 min incubation at room temperature, luminescence was quantified on a ViewLux plate reader (Perkin Elmer, Waltham, MA).
# % is scaled to controls: 0 for no effect and ±100 for the full control effect.
row,Compound,"activity, negative = cytotoxicity"
1,[Ca+2],2.49% (inactive)
2,CCCCN1C=CN(C)C1,1.65% [at 19 µM] (inactive)
3,C=COCC1CCC(COC=C)CC1 (stereo not given),-2.13% (inactive)
4,COc1ccc2cc1Oc1cc3c(cc1OC)CC[N+](C)(C)[C@H]3Cc1ccc(cc1)Oc1c(OC)c(OC)cc3c1[C@@H](C2)[N+](C)(C)CC3,-5.06% [at 42.5 µM] (inactive)
5,CCCCCCCCCCCCCCCCCCO,-1.72% [at 42.5 µM] (inactive)
6,CC(=O)c1ccc2ccccc2c1,-4.86% (inactive)
7,c1ccc(Cc2ccccc2)cc1,4.47% (inactive)
8,C=CCCCCCCCCC(=O)OCC,1.02% (inactive)
9,CCCO[Si](OCCC)(OCCC)OCCC,0.525% (inactive)
10,CC(=O)N1C[C@H](O)C[C@H]1C(=O)O,0.162% [at 42.5 µM] (inactive)
11,CC(=O)NC(=O)c1ccccc1O,-6.33% [at 42.5 µM] (inactive)
12,O=[N+]([O-])c1cncn1CCN1CCOCC1,5.21% [at 42.5 µM] (inactive)
13,CNCC(O)c1ccc(O)c(O)c1 (stereo not given),2.14% [at 42.5 µM] (inactive)
14,CCO[Si](OCC)(OCC)c1ccccc1,2.3% (inactive)
15,CN1CCC(=C2c3ccccc3CCc3cccnc32)CC1,2.39% [at 42.5 µM] (inactive)
16,Cc1ccc(-c2ccccc2C#N)cc1,3.46% [at 42.5 µM] (inactive)
17,CCCCCCCCCCCCCCC(=O)O,1.17% (inactive)
18,Cc1nc2ccc(CN(C)c3ccc(C(=O)N[C@@H](CCC(=O)O)C(=O)O)s3)cc2c(=O)[nH]1,0.923% [at 42.5 µM] (inactive)
19,NCCCC[C@H](N[C@@H](CCc1ccccc1)C(=O)O)C(=O)N1CCC[C@H]1C(=O)O,1.59% [at 42.5 µM] (inactive)
20,CCCc1ncc(C[n+]2ccccc2C)c(N)n1,-1.03% [at 42.5 µM] (inactive)

row,Compound,"activity, negative = cytotoxicity"
1,Cc1ccc(C(=O)c2ccccc2)cc1,-0.258% (inactive)
2,CC(=O)c1cnccn1,-3.31% (inactive)
3,CN(C)CCN(C)CCN(C)C,-3.82% (inactive)
4,Cc1coc2ccccc2c1=O,0.85% [at 42.5 µM] (inactive)
5,CCC(C)(CN(C)C)OC(=O)c1ccccc1 (stereo not given),4.96% [at 42.5 µM] (inactive)
6,O=S(=O)(O)c1cccc(S(=O)(=O)O)c1,0.946% (inactive)
7,C=C(C)C(=O)OCC1CCCO1 (stereo not given),12.2% (inactive)
8,Cc1cccc(C)c1NC(=O)CC12CCCN1CCC2,5.77% [at 42.5 µM] (inactive)
9,CCCCCCC1CCC(=O)O1 (stereo not given),2.09% (inactive)
10,CC(C)NNC(=O)c1ccncc1,0.958% [at 42.5 µM] (inactive)
11,CCCCCCCCN1CCCC1=O,6% (inactive)
12,O=C(c1ccccc1)C1(O)CCCCC1,2.97% (inactive)
13,Cc1cc(C)c(N=Nc2c(O)c(S(=O)(=O)O)cc3cc(S(=O)(=O)O)ccc23)cc1C,-7.94% [at 8.39 µM] (inactive)
14,CC(C)(CCC(=O)O)C(=O)O,2.62% (inactive)
15,CN1CCN(c2cc3c(nn2)Oc2ccccc2N3C)CC1,0.179% [at 19 µM] (inactive)
16,CCCC(C)C(=O)OCC (stereo not given),10.7% (inactive)
17,Cc1c(N)c(=O)n(-c2ccccc2)n1C,-2.64% [at 42.5 µM] (inactive)
18,CCOC(=O)CCC(=O)OCC,3.74% (inactive)
19,CCCCS(=O)(=O)N[C@@H](Cc1ccc(OCCCCC2CCNCC2)cc1)C(=O)O,0.651% [at 42.5 µM] (inactive)
20,NC(=O)N1c2ccccc2CC(=O)c2ccccc21,0.556% [at 42.5 µM] (inactive)
